Screening results deposited in PubChem by National Center for Advancing Translational Sciences (NCATS).
Marburg entry inh: Marburg virus entry inhibition; AID 540276; Marburg virus pseudotyped entry inhibition, cell reporter; actives 1.8% (n = 300,000); Potency, µM (top dose mostly 37.8 µM), for the others: at the highest dose activity change, negative = inhibition, actives largely listed as inhibitors; calls by dose curve; tested in HEK293 cells; further: potency means the concentration at half of the fitted maximal effect; on the % scale 0 is the no-effect control and ±100 the full control effect
Cycloheximide cs: affects cycloheximide protein synthesis inhibition readout, counter-screen; cell reporter, cycloheximide protein synthesis inhibition counterscreen; actives 12% (n = 300,000); max response, %; in the data active means max response mostly above about 13%, no sharp cut-off; inactive means mostly below about 14%; further: read at 38.3 µM for the half of the compounds with a filed dose; 0% is about no effect
Shiga toxin inh: Shiga toxin inhibition | Vero cells, Shiga toxin protein synthesis inhibition reporter | inhibition, % at 38.7 µM | actives 9.2% (n = 290,000) | AID 2315; in the data active means inhibition mostly above about 28%, no sharp cut-off; inactive means mostly below about 43%; further: 0% is about no effect
VACV Venus inh: vaccinia inhibition (Venus reporter) | actives 0.46% (n = 330,000) | Potency, µM (top dose mostly 36.5 µM), for inactives: at the highest dose activity change, negative = inhibition, usual class: inhibitors | Vaccinia virus Venus reporter expression, fluorescence; calls by dose curve; tested in A549 cells; further: potency means the concentration at half of the fitted maximal effect; on the % scale 0 is the no-effect control and ±100 the full control effect; nearly all actives have a fitted effect of over 30% in size
Vaccinia mCherry: vaccinia inhibition (mCherry reporter); Vaccinia virus mCherry reporter infection, fluorescence; Potency, µM (titrated, usually from 36.5 µM), inactives show top-dose activity change, negative = inhibition, usual class: inhibitors; actives 0.63% (n = 310,000); AID 720579; calls by dose curve; tested in A549 cells; further: potency means the concentration at half of the fitted maximal effect; on the % scale 0 is the no-effect control and ±100 the full control effect; nearly all actives have a fitted effect of over 35% in size
LASV entry inh: blocks Lassa virus binding to or entry into cells; Potency, µM (highest dose often 37.9 µM), for the others: top-dose activity change, negative = inhibition, actives largely listed as inhibitors; actives 1.2% (n = 300,000); Lassa virus pseudotype entry inhibition, cell reporter; calls by dose curve; tested in HEK293 cells; further: potency means the concentration at half of the fitted maximal effect; on the % scale 0 is the no-effect control and ±100 the full control effect; nearly all actives have a fitted effect of over 50% in size
* marks the source's active call; other numbers are inactive results; i = inactive; ? = inconclusive; nt = not tested or not shown; [ ] = another dose, or the depositor's remark. The full list was thinned out, with hits kept by preference.

SMILES	Marburg entry inh	Cycloheximide cs	Shiga toxin inh	VACV Venus inh	Vaccinia mCherry	LASV entry inh
CC(=O)Nc1c2sscc-2n(C)c1=O	nt	47*	36*	nt	nt	nt
CC(=O)Nc1c(N)[nH]c(=O)n(C)c1=O	nt	-5	-8	nt	nt	nt
CCOC(=O)C1(Cc2cccc(Cl)c2)CCCN(C(=O)CCC(=O)N(C)C)C1 (centres undefined)	nt	-2	1	-24%	i	nt
Cc1oc2ccc(O)c(CN(C)Cc3ccccc3)c2c1C(=O)Nc1cccc(C(F)(F)F)c1	?	nt	nt	?	-9%	?
COC(=O)[C@@H]1C[C@@H](NC(=O)c2cnsn2)CN1Cc1ccc(Cl)cc1	nt	nt	nt	-12%	-20%	nt
Cc1nc(-n2nc(C)c(Cc3ccc4c(c3)OCO4)c2C)sc1C(=O)Nc1ccc(Cl)cc1	5%[46.1 µM]	nt	nt	-15%	-18%	-24%[46.1 µM]
O=C(Nc1nc(-c2ccncc2)cs1)c1ccc(F)cc1	nt	6	-6	nt	nt	nt
Cc1ccc(CN2CCN(CC(=O)N/N=C/c3ccccc3F)CC2)cc1	nt	37*	118*	nt	nt	nt
CN=c1scc(-c2ccccc2Br)n1/N=C/c1ccc[nH]1	nt	29*	86*	nt	nt	nt
CN(C)S(=O)(=O)c1ccc(NC(=O)c2cc3ccccc3o2)cc1	?	20*	130*	nt	nt	-24%
O=C(CNCc1cccnc1)Nc1cc(C(F)(F)F)ccc1N1CCOCC1	nt	-4	-8	nt	nt	nt
CN1CCc2c(sc3c2C(=O)NC(c2cccs2)N3)C1 (centres undefined)	16%	34*	35*	2%	-7%	27%
CC(=O)c1cc2c(cc1NC(=O)CCc1ccccc1)OCO2	19%[46.1 µM]	24*	4	-14%	-21%	16%
O=C(Nc1nc(-c2cc(F)ccc2F)cs1)C1=COCCO1	?	nt	nt	-21%	i	4%[46.1 µM]
O=c1[nH]nc(-c2ccc(F)cc2)cc1-c1ccccc1	-10%[46.1 µM]	-2	-9	-21%	i	?
CCN(Cc1nc(-c2ccc(Cl)cc2)no1)CC1CCCO1 (centres undefined)	2%[46.1 µM]	14*	17	-10%	i	-6%[46.1 µM]
Cc1ccc(-c2nc(NCCCN(C)C)c3ccccc3n2)cc1	nt	nt	nt	-21%	-5%	nt
O=C(CCc1ccc(O)cc1)NN=Cc1ccc2c(c1)OCO2	nt	nt	nt	-10%	i	nt
O=C(Nc1ccc(N2CCOCC2)c2nonc12)C1CCCC1	9%	18*	37	-19%	-19%	-4%
O=C(Nc1ccc2c(c1)OCCO2)c1cccc(S(=O)(=O)N2CCOCC2)c1	32%	28	68*	nt	nt	25%
CC(C)c1c(C(=O)NCc2cccnc2)cnn1-c1nccc(-c2cccs2)n1	nt	nt	nt	-4%	-4%	nt
CC(C)c1nnc(NC(=O)c2cnccn2)s1	17%	17*	38*	nt	nt	0%
O=C(Nc1ccc(F)cc1)N1CCCCCC1	0%[46.1 µM]	15*	31*	-10%	-16%	-14%[46.1 µM]
Cc1nn(Cc2cccc(C(=O)N3CCCC(C)C3)c2)c(C)c1[N+](=O)[O-] (centres undefined)	11%	-5	9	-21%	-25%	-9%
COc1ccc(-n2nc3c(N4CCC(C(=O)NCc5cccc(F)c5)CC4)nnc(C)c3c2C)cc1	nt	nt	nt	28µM*	?	-6%[46.1 µM]
SMILES	Marburg entry inh	Cycloheximide cs	Shiga toxin inh	VACV Venus inh	Vaccinia mCherry	LASV entry inh
CC(=O)Nc1cc(-c2ccccc2N(C)C)cn2c(-c3ccc(S(C)(=O)=O)cc3)cnc12	nt	nt	nt	1%	?	nt
O=C(O)/C=C/c1ccc2ccccc2n1	?	1	5	-16%	?	-3%
O=C(O)c1cccc(NC(=S)N/N=C/c2cccnc2)c1	?	17*	54	-3%	i	-16%[46.1 µM]
CCOc1ccc(CNCc2c(C(=O)O)c(C)n(Cc3ccc(F)cc3Cl)c2C)cc1	?	nt	nt	-8%	-14%	8%[46.1 µM]
O=C(Nc1ccc(F)c(Cl)c1)Nc1csc2ccccc12	?	38*	57*	-7%[7.34 µM]	i[7.34 µM]	?
Cc1ccc(-c2nc(CS(=O)CC(=O)NCCCc3ccccc3)c(C)o2)cc1 (centres undefined)	-28%[46.1 µM]	22*	2	?	-25%	1%[46.1 µM]
CC(C)(C)N(Cc1ccccc1)C(=O)CN1C(=O)c2ccccc2C1=O	-6%[46.1 µM]	38*	55*	-12%	-9%	17%[46.1 µM]
Cc1cccc(/C=N/NC(=O)c2ccc3c(c2)OCCO3)c1O	nt	14	55*	nt	nt	nt
COc1cccc(C(=O)Nc2ccc(C(=O)OCc3cc(=O)n4nc(C5CC5)sc4n3)cc2)c1	nt	nt	nt	-17%	-17%	14%[46.1 µM]
Cc1nn(C)c(=O)n1-c1ccc(OCc2ccccc2)cc1	0%	44*	89*	nt	nt	-20%
Nc1ccc(-c2nnn(Cc3ccccc3)n2)cc1	?	nt	nt	1%	i	-1%[46.1 µM]
Cc1cc(C)n(CCN(C)C(=O)CCc2nnc(CCC3CCCCC3)o2)n1	nt	38*	91*	-14%	i	nt
O=C(CN1C(=O)CCc2cc(S(=O)(=O)N3CCOCC3)ccc21)NCc1ccccc1Cl	nt	nt	nt	8%	-2%	5%[46.1 µM]
Oc1cccc(NC(=S)N=Nc2c(O)[nH]c3ccc(Br)cc23)c1	5%[46.1 µM]	2	12	?	-21%	?
O=S1(=O)CC(N2CC=CC2)CN1CCc1ccccc1 (centres undefined)	nt	nt	nt	nt	nt	8%[46.1 µM]
Cc1ccc(CN(C)C2CCN(C)CC2)cc1	-39%	0	15	-11%	i	26%
COc1ccc(NC(=O)c2ccc3c(c2)nnn3C2CCCC2)cc1Cl	nt	nt	nt	-16%	-10%	-14%[46.1 µM]
CC(CCC(=O)OC[C@H]1O[C@H](C#Cc2ccccc2)C=C[C@H]1Oc1ccc(C)cc1)=NO[C@@H](C)c1cn([C@H](CO)Cc2ccccc2)nn1	9%[14.2 µM]	nt	nt	nt	nt	?
CC(=O)c1cccc(OCc2cc(C(=O)N3C[C@H]4CC[C@H]3C4)no2)c1	nt	50*	82*	nt	nt	nt
COc1ccccc1NC(=O)Nc1nc2ccc(S(N)(=O)=O)cc2s1	-4%[46.1 µM]	67*	89*	5%	-3%	nt
COc1cc(/C=N/NC(=S)Nc2cccc(C(=O)O)c2)ccc1O	?	12*	24	-5%	i	?
O=[N+]([O-])c1cccc(CSc2nnc3ccccn23)c1	22%[46.1 µM]	-2	44	1%	3%	22%
COc1ccc(C(=O)N[C@H](C(=O)NCCCSc2ccccc2)C(C)C)cc1	?	nt	nt	-12%	-3%	?
O=C(CCc1nnc(C2(c3ccc(Cl)cc3)CCC2)o1)N1CCCC1	nt	25*	75*	nt	nt	nt
COc1ccc(C)cc1NC(=O)CN1C(=O)COc2ccc(C)cc21	?	-2	-9	-10%	-13%	-12%
Cc1nc2ccc(NC(=O)c3ccco3)cc2s1	?	34*	104*	5%	i	-14%
